Screening data (PubChem)
This is a sample that favours compounds with a hit; in the whole collection about 0.75% have one here.
TCR activator = T cell receptor activation | primary human leukocytes, anti-CD3, IL-2 HTRF, 48 h | Potency, µM (doses to about 9.22 µM), for the others: at the highest dose activation of IL-2 secretion, most hits filed as activators | 330,000 tested, under 10 active | AID 504894; note: % of control where 0% means no effect
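Using a-CD3 beads without co-stimulation, primary human leukocytes were exposed to compounds for 48 hr. An HTRF IL-2 kit measured the cytokine, with europium-to-d2 energy transfer producing emission at 665nm upon 320nm excitation.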
uPA surface inh = cell surface uPA generation inhibition; cell surface uPA generation assay, qHTS; Potency, µM (top dose mostly 38.3 µM), without a hit: top-dose activity change, negative = inhibition, hits mostly inhibitors; 330,000 compounds, 0.31% hits; active = well fitted inhibition curve with a large enough effect; inconclusive = small, poorly fitted or top-dose-only effect; inactive = no such curve, though single readings can be large or run the other way; tested in mouse RAW 264.7 cells; note: potency is the fitted concentration of half-maximal effect; % is set by controls: 0 for no effect and ±100 for the full control effect; nearly all actives have a fitted effect of over 55% in size
TSHR antag = blocks TSH signaling through the human TSH receptor; P16473; TSHR-expressing cells, TSH-stimulated cAMP HTRF, 2 h; hits give low values; activity change, negative = inhibition, % at 11.5 µM; 330,000 compounds, 0.2% hits;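 active = activity change below a set negative limit, meaning inhibition stronger than a set level, cut at about -70% in these data; inconclusive = activity change between two set negative limits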; note: % is set by controls: 0 for no effect and ±100 for the full control effect
Target sequence (P16473 whole entry, looked up): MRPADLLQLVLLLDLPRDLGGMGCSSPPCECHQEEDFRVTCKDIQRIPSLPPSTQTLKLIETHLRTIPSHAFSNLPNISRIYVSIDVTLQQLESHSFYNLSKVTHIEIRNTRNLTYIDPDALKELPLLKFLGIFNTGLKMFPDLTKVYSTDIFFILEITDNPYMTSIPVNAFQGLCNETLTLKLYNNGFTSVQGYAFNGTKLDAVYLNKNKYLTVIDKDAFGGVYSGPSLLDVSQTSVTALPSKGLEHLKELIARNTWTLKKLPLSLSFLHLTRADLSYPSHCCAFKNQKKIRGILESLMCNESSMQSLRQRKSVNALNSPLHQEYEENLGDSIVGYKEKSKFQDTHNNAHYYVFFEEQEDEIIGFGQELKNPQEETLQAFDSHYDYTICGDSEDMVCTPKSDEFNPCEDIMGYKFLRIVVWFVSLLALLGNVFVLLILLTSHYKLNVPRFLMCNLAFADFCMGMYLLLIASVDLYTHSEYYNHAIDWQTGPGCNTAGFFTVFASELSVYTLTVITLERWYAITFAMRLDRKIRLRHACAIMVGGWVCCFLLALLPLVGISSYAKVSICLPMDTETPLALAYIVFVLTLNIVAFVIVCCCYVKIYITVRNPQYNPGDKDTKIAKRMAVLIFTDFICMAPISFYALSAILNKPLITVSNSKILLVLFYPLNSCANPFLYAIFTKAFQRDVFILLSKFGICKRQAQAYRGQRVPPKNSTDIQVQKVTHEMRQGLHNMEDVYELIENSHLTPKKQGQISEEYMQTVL
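Inhibition of cAMP made by TSHR-expressing cells under TSH stimulation (4nM final, EC80; 2 h, 37 deg C) is quantified with a one-step lysis HTRF kit, anti-cAMP cryptate versus cAMP-d2.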
PKM2 activator = activators of human pyruvate kinase M2 | purified PKM2, Kinase-Glo ATP luminescence, activation; response scale: 0% is enzyme alone, no compound | P14618 | Potency, µM (doses to about 57.5 µM), without a hit: at the top dose activation, usual class: activators | 260,000 compounds, 0.34% hits; note: potency is the fitted concentration of half-maximal effect; % is set by controls: 0 for no effect and ±100 for the full control effect; nearly all actives have a fitted effect of over 55% in size
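Kinase-Glo luminescence reports ATP generated from ADP (0.1 mM) and PEP (0.5 mM) by purified hPK-M2 after 1 h at room temperature, pH 7.2 imidazole buffer; intermediate enzyme activity allows detecting inhibitors and activators.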
Active calls of the source: *; ? = inconclusive; · = no result shown; [ ] = remark or other dose. Unless noted, calls come from the whole dose curve; as a rule, active = well fitted curve in the direction sought with a large enough effect; inconclusive = small, poorly fitted or top-dose-only effect, or another doubt; inactive = no such curve, though single readings can be large; an effect the other way counts as inactive or inconclusive.

SMILES	TCR activator	uPA surface inh	TSHR antag	PKM2 activator
CCOC(=O)N1CCN(C(=S)Nc2ccc(C)cc2)CC1	0%[46.1 µM]	-5%	1	8%
Cn1cccc1/C=C1\SC(=Nc2ccccc2)NC1=O	5%	1.4µM*	2	-3%
Cc1cccc(Cn2c(SCC(=O)Nc3ccccc3)nc3c2c(=O)[nH]c(=O)n3C)c1	6%	-3%	-7	1.4µM*
CCN(C(=O)COC(=O)CCC(=O)c1ccc(C)cc1)c1c(N)n(Cc2ccccc2)c(=O)[nH]c1=O	-16%	-13%	·	·
O=C(CN1CCCCC1)NCC(=O)Nc1ccc(F)c(F)c1F	11%	-2%	24	·
COC1=CC(=O)C=C(OC)C1=O	-1%	?	·	·
COc1cc2oc3ccc(C#Cc4ccc(N)cc4)cc3c(=O)c2cc1OC	4%	-13%	·	·
O=C(Nc1ccc(N2CCOCC2)c(Cl)c1)c1ccc(-n2cnnc2)cc1Cl	11%	?	-18	?
Cc1cc(C=O)c(C)n1-c1ccc(NC2CCCC2)c([N+](=O)[O-])c1	-4%	2%	-100*	3%
COc1ccc(S(=O)(=O)NCc2c(-c3ccccc3)noc2C)c(OC)c1	-8%	1%	2	28µM*
CCCCCCCC1=Cc2ccc(F)cc2C(C(C(C)=O)C(=O)OC)N1C(=O)OC (stereo not drawn)	·	·	·	-8%[11.5 µM]
O=S(=O)(NCCCO)c1ccc2c(c1)Cc1cc(S(=O)(=O)NCCCO)ccc1-2	-1%	-9%	21	13µM*
CCN(CC)S(=O)(=O)c1cccc(NC(=O)CC2CCCC2)c1	2%	3%	-8	·
COc1cccc(-c2cc(C(F)(F)F)n3nc(C(=O)N4CCCCC4c4cccnc4)cc3n2)c1 (stereo not drawn)	-2%	-13%	-3	4%
COC(=O)[C@@H]1C[C@]2(OC(=O)c3ccccc3)C=CC(=O)C[C@@H]2N1C(=O)OCc1ccccc1	-2%	3.2µM*	-6	4%
COc1ccccc1NC(=O)C1CCN(S(=O)(=O)c2ccc3c(c2)NC(=O)C(C)S3)CC1 (stereo not drawn)	2%	-5%	-10	·
O=C(CCS(=O)(=O)c1ccc(F)cc1)Nc1nnc(-c2cccs2)o1	1%	10µM*	-4	·
CCCn1nc([N+](=O)[O-])c(C(C#N)c2nc3ccccc3o2)c(Cl)c1=O (stereo not drawn)	4%[46.1 µM]	-4%	-76*	-6%
Cn1c(SCC(=O)N2CCN(c3ccccc3)CC2)nnc1-c1c[nH]c2ccccc12	3%	-10%	-24	28%
CCOc1cc(/C=C2/SC(=O)N(CC(=O)N3CCc4ccccc4C3)C2=O)ccc1OCC(=O)O	9%	1%	19	?
COc1cc(OC)c2c(-c3cccc(-c4ccc(O)cc4)c3)cc(=O)oc2c1	-3%[46.1 µM]	?	23	·
O=[N+]([O-])c1ccc(Sc2cccc3cccnc23)c([N+](=O)[O-])c1	3%	10µM*	1	12%
CN1CC[C@@H]2C(=O)N3CCc4ccc(-c5ccc6c(c5)OCO6)cc4[C@@H]3C[C@@H]21	-5%	-1%	·	·
CCN(CC)S(=O)(=O)c1cccc(NC(=O)Nc2cccc(C(F)(F)F)c2)c1	1%	-18%	-74*	-20%
CC(=O)Nc1c(C)ccc(S(N)(=O)=O)c1C	11%	2%	-2	0%
SMILES	TCR activator	uPA surface inh	TSHR antag	PKM2 activator
N#Cc1c(N)n(CCNC(=O)c2ccccc2)c2nc3ccccc3nc12	2%[46.1 µM]	9%	-2	18µM*
Cc1nn(Cc2nc(-c3cccs3)no2)c(C)c1Br	-3%	10%	-72*	-14%
O=C(/C=C/c1ccc(F)cc1)c1cc(Br)ccc1O	-3%	2%	-13	1%
COc1ccc(C(CNC(=O)c2cc(S(=O)(=O)N3CCCC3)ccc2Cl)N2CCCC2)cc1 (stereo not drawn)	-8%	-2%	2	·
COC(=O)C[C@H]1c2ccccc2C2=C(C[C@@H](C)[C@H]3C(=O)N(c4ccccc4)C(=O)[C@@H]23)N1C(=O)OC	·	·	·	-7%[11.5 µM]
CC(=O)N(CCC(c1ccccc1)c1ccco1)Cc1cccs1 (stereo not drawn)	-21%	3%	-91*	3%
COc1cc2c(cc1OC)[C@@H]1O[C@](CCCCN3C(=O)c4ccccc4C3=O)(C2)Oc2cc(C)n(-c3ccccc3)c(=O)c21	·	·	·	5%[11.5 µM]
COC(=O)c1ccc(C(NC(=O)OCc2ccccc2)/C(I)=C/[C@@H](C)C(=O)NCc2ccc(C)o2)cc1 (stereo partly drawn)	·	·	·	14µM*
COc1ccc(-c2cc3c(=O)n(CC(=O)NCc4cccnc4)nc(C)n3n2)cc1	2%	-1%	-139*	·
Nc1nc(-c2ccccc2)cn1N	-1%	5%	11	28µM*
Cc1ccc(-n2nc3c(=O)n(C(C)C(=O)NC4CC4)nc(C)c3c2C)cc1 (stereo not drawn)	-1%	-14%	-114*	·
Cc1cccc(N2CCN(S(=O)(=O)c3ccc4c(c3)CC(C)N4C(=O)C3CC3)CC2)c1C (stereo not drawn)	-3%	-13%	-1	3%[0.46 µM]
COc1ccc(NC(=O)c2c(NC(=O)CNCC(C)C)sc3c2CCC3)c(OC)c1	-8%	3%	16	1%
COc1ccc(C)cc1N=Nc1ccc(O)c2ncccc12	5%	3.5µM*	-4	-3%
CN(C)c1ccc(C(=O)Nc2cccc(S(=O)(=O)NC3=NCCCCC3)c2)cc1	7%	?	-16	·
COC(=O)c1[nH]c2c(c1C)C(=O)CC(c1cc(OC)ccc1OC)C2 (stereo not drawn)	0%	5.6µM*	-12	7%
COc1ccc(N(Cc2ccccc2)S(=O)(=O)c2cccc(C(=O)Nc3ncccc3C)c2)cc1	1%	-6%	11	·
CC(C)(C)c1ccc(C(=O)Nc2nnc(SCC(=O)NCC3CCCO3)s2)cc1 (stereo not drawn)	-6%	0.89µM*	-3	-9%
Cc1cccc(C)c1NC(=O)CSc1nnc(-c2ccco2)c(-c2ccco2)n1	0%	1%	13	11µM*
COc1ccc(NC(=O)CCNS(=O)(=O)c2ccc3c(c2)CC(C)N3C(C)=O)cc1 (stereo not drawn)	2%	2%	-92*	·
O=C(N/N=C/C(Cl)=C/c1ccccc1)c1ccc2c(c1)OCO2	·	6.3µM*	-13	·
O=C1c2oc3ccccc3c(=O)c2C(c2cccc(Br)c2)N1Cc1ccco1 (stereo not drawn)	-4%	·	18	20µM*
COCCNS(=O)(=O)c1ccc2c(c1)C(=NO)c1cc(S(=O)(=O)NCCOC)ccc1-2	-2%	-5%	-7	10µM*
CN(C)S(=O)(=O)c1ccc(C(=O)NCc2cccs2)cc1	1%	·	20	6.3µM*
Cc1noc(C)c1S(=O)(=O)N1CCc2nc(-c3ccccc3)c3c(c2C1)CO[C@@H](C)C3	·	·	·	-13%[11.5 µM]
Cn1c(=O)n(C)c2cc(S(=O)(=O)Nc3ccccc3)ccc21	-2%	-6%	-11	4µM*
COc1ccc(C(=O)NNC(=O)c2ccccn2)cc1	0%[46.1 µM]	3.2µM*	-3	-78%
c1ccc2c(c1)ccc1ccccc12	18%	-6%	0	·
O=C(Nc1ccccc1C(=O)N/N=C/c1ccc(O)cc1)c1ccccc1	-8%	7.1µM*	0	-39%
Cc1ccc(C2=CC(C)(c3ccc(C)cc3)Nc3nc(C(F)(F)F)nn32)cc1 (stereo not drawn)	-4%[46.1 µM]	7%	7	-2%
